Measurements from the supplement of paper PMC7156485.
Where “and” joins values, the source holds several entries; their conditions need not be identical. Equal entries are not always repeated.

Tested on: TDF
Experiment: H1.0 immunofluorescence intensity relative to DMSO (% of DMSO); higher = stronger H1.0 induction, active = 120 or more
Details: concentration: 10 µM; 24 h
Method in brief: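 HCC1569 and TDF cells (800 per well, 384-well plates, RPMI with 10% FBS) were treated with compounds at 10 µM for 24 h at 37 °C, in triplicate. Cells were fixed in 3.7% formaldehyde and stained with a rabbit anti-H1.0 antibody, an AlexaFluor 647 secondary and DAPI; six fields per well were imaged at ×10. H1.0 nuclear intensity or cell number is expressed as percent of the plate DMSO control, taking the median of replicates. HCC1569 values were smoothed for positional effects.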
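Also: TDF is a line of transformed human dermal fibroblasts of mesenchymal origin.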

H1.0 immunofluorescence intensity, inactive:
CNC1C(OC2OC(CO)C(N)C(O)C2O)OC2CC(N)C(OC3C(N)CC(N)C(O)C3O)OC2C1O (stereo not given) [Apramycin] 98.5
NC(=O)c1ccc(-c2nc(-c3ccc4c(c3)OCCO4)c(-c3ccccn3)[nH]2)cc1 94.2
N#Cc1c(N(CC(=O)[O-])CC(=O)[O-])sc(C(=O)[O-])c1CC(=O)[O-].[Sr+2].[Sr+2] 86.6
N#Cc1ccc(N2N=C3c4ccc(C(=O)O)cc4CCC3C2C2CCCC2)cc1Cl (stereo not given) 85.4
Cl.Cl.Cl.Cl.NCCCNCCCCNCCCN [Spermine tetrahydrochloride] 92.3
CCCC(=O)O[C@]1(C(=O)CO)CC[C@H]2[C@@H]3CCC4=CC(=O)CC[C@]4(C)[C@H]3[C@@H](O)C[C@@]21C [(11beta)-11,21-dihydroxy-3,20-dioxopregn-4-en-17-yl butyrate] 84.9
CCOC(=O)CNC(=O)[C@@H]1CCCN1C(=O)Cc1ccccc1 97.4
CCCCCC(O)C=CC1C(O)CC(O)C1CC=CCCCC(=O)O (racemic) 88.4
COc1c(C)c2c(c(O)c1CC=C(C)CCC(=O)O)C(=O)OC2 [Mycophenolic Acid] 104
CC(C)(C)C(=O)OCOC(=O)[C@@H]1N2C(=O)[C@@H](/N=C/N3CCCCCC3)[C@H]2SC1(C)C 89
NCCCCC(NC(CCc1ccccc1)C(=O)O)C(=O)N1CCCC1C(=O)O (stereo not given) [Lisinopril] 97.2
CCCCCCCCCCCCCCCC(=O)NC(CN1CCOCC1)C(O)c1ccccc1 (racemic) 97.6
CSCC[C@@H](C=O)NC(=O)[C@H](CC(C)C)NC(=O)[C@H](CC(C)C)NC(C)=O 96.4
CC(CCc1ccc(O)cc1)NCCc1ccc(O)c(O)c1.Cl (stereo not given) [Dobutamine.HCl] 83.4
CC(C)n1cnc2c(NCc3ccccc3)nc(NCCO)nc21 [N9-Isopropylolomoucine] 95
CCN(CC)Cc1ccc(C(=O)N(CCc2ccccc2OC)[C@@H]2CCNC2)cc1.Cl.Cl 100
CC(C)(C)c1ccc(C(O)CCCN2CCC(C(O)(c3ccccc3)c3ccccc3)CC2)cc1 (stereo not given) [Terfenadine] 107
Cc1cc(C)c(C=C2C(=O)Nc3ccccc32)[nH]1 94.2 and 92.7
Cl.Nc1nc2ccc(OC(F)(F)F)cc2s1 [Riluzole.HCl] 96.2
CCOC(=O)C1=CC(OC(CC)CC)C(NC(C)=O)C(N)C1 (stereo not given) [Oseltamivir] 94
CCCCCCCCCCCCCCCCCCOP(=O)([O-])OC1CC[N+](C)(C)CC1 [1,1-dimethylpiperidinium-4-yl octadecyl phosphate] 98.2
Cc1cc(=O)oc2cc(O)ccc12 [4-Methylumbelliferone] 102
CC1CCC(C(C)(C)O)CC2=C1CCC2C (single isomer, unassigned; (-)) [(-)-Guaiol] 102
C[N+](C)(C)CCO.[Br-] [Choline bromide] 96.9
CCCCC=CCCCCCCCC(=O)O [9(Z)-Tetradecenoic acid] 104
CCCCOc1cc(CC2CNC(=O)N2)ccc1OC (stereo not given) 85.3
Cc1cn[nH]c1.Cl [4-Methylpyrazole hydrochloride] 98.5
CC(=O)O/N=C1\C(=O)N(Cc2cc(Cl)ccc2Cl)c2ccc(Cl)cc21 97.2
Cc1ccc(F)cc1C(=O)Nc1ccc(C(=O)N2Cc3cccn3Cc3ccccc32)c(Cl)c1 93.2
Cc1c2c(c(O)c3c(O)cccc13)C(=O)OC2C1C(O)C(=O)C(C(N)=O)=C(O)C1N(C)C (racemic) 96.4
COc1cc(-c2ccc(=O)[nH]n2)ccc1OC(F)F [Zardaverine] 91.5
CC(C)S(=O)(=O)N[C@H]1CCOC[C@@H]1c1ccc(-c2ccc(C#N)s2)cc1 96.5
N#CC(=Cc1ccc(O)c(O)c1)C(=O)NCCCc1ccccc1 [Tyrphostin AG 555] 88.6
CC(=O)O.CN=C(N)NCCCC(N)C(=O)O [NG-Monomethyl-L-arginine acetate] 95.6
CCCCCCCCC=CCCCCCCCC(=O)OCC(O)COP(=O)(O)O (stereo not given) [Lysophosphatidic acid] 96.9
C=C1CC23CC1(O)CCC2C12C=CC(O)C(C)(C(=O)O1)C2C3C(=O)O (single isomer, unassigned; (+)) [(+)-Gibberellic acid] 98.6
CC(Cc1ccccc1)Nc1ncnc2c1ncn2C1OC(CO)C(O)C1O (stereo not drawn) [R(-)-N6-(2-Phenylisopropyl)adenosine] 93.6
N=c1nc(N2CCCCC2)cc(N)n1O [Minoxidil] 92
O=C1Cc2c([nH]c3ccc(Br)cc23)-c2ccccc2N1 [Kenpaulone] 89.8
CCCCCCCCCCCCCC=CC(O)C(N)CO (stereo not given) [Sphingosine] 96.9
